Reference: PubChem BioAssay AID720565 (National Center for Advancing Translational Sciences (NCATS), 2013)
“And” between values parts separate entries of the source, which are not always exact repeats. Identical values can stand only once. Inconclusive results are not listed. Values without a mark were called inactive. The source made the active and inactive calls. Calls come from the whole dose curve; as a rule, active = well fitted activation curve with a large enough effect; inconclusive = small, poorly fitted or top-dose-only effect; inactive = no such curve, though single readings can be large or run the other way.
Potency is the fitted concentration of half-maximal effect.

Assay: qHTS for small molecules that induce genotoxicity in ELG1 expressing cells: Confirmatory Assay for Cherry-picked Compounds; note: nearly all actives have a fitted effect of over 35% in size; for activation: % of control where 0% means no effect
Conditions: ELG1-luciferase reporter cells, luminescence, 16 h; series mostly up to 46.1 µM; activation: at the top concentration
Procedure, shortened: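 Activation readout: ONE-Glo luciferase signal from ELG1 reporter cells, 2,000 per well, after 16 hr compound incubation at 37 C. Increased ELG1-driven luminescence reflects genetic stress.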
With O=C(CSc1nnc(-c2ccc(O)cc2)o1)Nc1ccccc1 the Potency was 5 µM (active). With C[C@@H]1CC2[C@@H]3CCC4=CC(=O)C=C[C@]4(C)[C@@]3(F)[C@@H](O)C[C@]2(C)[C@@]1(O)C(=O)NCCCCCCOC[C@H]1O[C@@H](n2cnc3cc(Cl)c(Cl)cc32)[C@@H]2OC(C)(C)O[C@@H]21 (stereo partly drawn) the Potency was 2.29 µM (active). In the case of Cc1ccc(C(=O)NN=CC(=O)c2ccccc2)c(C)c1, the Potency is reported as 6.28 µM (active). In the case of Cc1cc(C(=O)COC(=O)C23CC4CC(CC(O)(C4)C2)C3)c(C)n1C, the Potency is reported as 14.1 µM (active). With Cc1cc(C(=O)COC(=O)c2ccc(F)cc2)c(C)n1C the Potency was 2.23 µM (active). With Cc1ccc(C(=O)Cn2c3c(sc2=N)CCCC3)cc1 the Potency was 0.141 µM (active). For COc1cccc2oc(-c3ccccc3)cc(=O)c12, the Potency was 4.45 µM (active). For CNc1ccc(/C=C2\C=Cc3ccccc32)cc1, the Potency was 0.792 µM (active). For Fc1ccccc1-c1nc(-c2ccc(-c3nn[nH]n3)cc2)no1, the Potency was 7.91 µM (active). In the case of O=C(CSc1nc2ccccc2o1)Nc1ccccc1N1CCCCCC1, the “activation” value is reported as -14.9%. In the case of CCCC(=O)Oc1ccc2[nH]c(C(=O)c3cc4ccccc4[nH]3)cc2c1, the Potency is reported as 6.28 µM (active). In the case of O=c1[nH]c(-c2ccc(-c3cccc(Cl)c3)o2)nc2ccccc12, the Potency is reported as 1.12 µM (active) and 1.41 µM (active). With Nc1ccccc1NC(=O)c1ccc(CNC(=O)OCc2cccnc2)cc1 the Potency was 2.81 µM (active). With CNC(=O)c1cc(-c2cccs2)on1 the “activation” value was 11.9%. With CC(=O)N1CCc2cc(Br)cc(S(=O)(=O)CCC(=O)Nc3c(C)n(C)n(-c4ccccc4)c3=O)c21 the “activation” value was -3.98%. In the case of c1ccc(-c2cc3cc4c(cc3cn2)OCO4)cc1, the Potency is reported as 2.81 µM (active). In the case of O=S(=O)(c1ccc2ccccc2c1)N1CCN(S(=O)(=O)c2c(F)cccc2F)CC1, the Potency is reported as 14.1 µM (active). For CN(C)c1ccc(/C=C2\CCc3ccccc32)cc1, the Potency was 1.58 µM (active). With O=C(CSc1nnc(Cc2ccccc2)o1)Nc1ccc(Br)cn1 the “activation” value was -11.1%. For CC(C)CN(C)c1ccc(/C=C2\C=Cc3ccccc32)cc1, the Potency was 14.1 µM (active). With Cc1cc(C)cc(NC(=O)CCc2nc3sc4c(c3c(=O)[nH]2)CCCC4)c1 the “activation” value was 15.7%. With Cn1cccc1C(=O)OCC(=O)Nc1sccc1C#N the Potency was 15.8 µM (active). In the case of O=c1nc2sc3ccccc3n2c(=O)n1-c1cccc(Cl)c1, the Potency is reported as 5 µM (active). For CN(C)c1cccc(-c2ccnc(N3CCC(C(N)=O)CC3)n2)c1, the Potency was 0.5 µM (active). With CC(=O)NC12CC3CC(C1)CC(C(=O)OCC(=O)c1cc(C)n(C)c1C)(C3)C2 the Potency was 2.81 µM (active). With COc1ccc(/C=C/c2ccc3ccccc3n2)c(OC)c1 the Potency was 0.25 µM (active). In the case of COc1cccc(NC(=O)CSc2nnc(-c3ccc(C)cc3)o2)c1, the Potency is reported as 14.1 µM (active). With O=C(CSCC(=O)N1CCN(c2ccccc2)CC1)Nc1nc(-c2ccc(Cl)s2)cs1 the “activation” value was -28.8%. For Cn1cccc1C(=O)OCC(=O)c1c[nH]c2ccccc12, the Potency was 5.6 µM (active). In the case of COc1cccc(NC(=O)COC(=O)c2sccc2C)c1, the Potency is reported as 11.2 µM (active). With N#Cc1cc2cc3c(cc2nc1SCC(=O)N1CCOCC1)OCO3 the Potency was 4.45 µM (active). In the case of O=C(NC1CCCC1)c1cc(-c2cccs2)on1, the Potency is reported as 15.8 µM (active). With Cc1nc(Nc2nc3ccccc3o2)nc2c1CCCC2 the Potency was 0.706 µM (active). With Cc1cc(C)c(C#N)c(SCC(=O)Nc2cc(C)on2)n1 the Potency was 4.99 µM (active). For O=C(c1cc2ccccc2[nH]1)c1cc2cc(O)ccc2[nH]1, the Potency was 7.05 µM (active). In the case of c1nc(CCO[C@H]2CCCCO2)cc2cc3c(cc12)OCO3, the Potency is reported as 0.281 µM (active). With N#Cc1ccsc1NC(=O)CSc1nncs1 the Potency was 12.5 µM (active). For O=C1/C(=C/c2ccc(O)c(O)c2)Oc2ccccc21, the Potency was 6.28 µM (active).
